Laboratory results from PubChem BioAssay AID624167 (Sanford-Burnham Center for Chemical Genomics, 2012).

Assay: Peg3 promoter luciferase inhibitors, potency, dose response, cell-based, HeLa, CREF/GAPDH counter-screen panel (AID 624167)
Details: CREF/GAPDH counter-screens; run 1, dose range 1, at 100 µM (top of the series)
In the case of `CCC(c1nnnn1-c1ccc2c(c1)OCCO2)N1CCC(n2c(=O)[nH]c3ccccc32)CC1` (stereo not drawn), the inhibition is reported as 92.4%. With `CC1=CC2/C=C(\C)CCC(O)C(O)/C=C/C(=O)C23C(=O)NC(CC(C)C)C3C1C` (stereo not drawn) the inhibition was 99.8%. Compound `COC(COC(N)=O)C1=C(N2CC2)C(=O)C(C)=C(N2CC2)C1=O` (stereo not drawn) has an inhibition of 84.3%. With `CC(=O)OC1CC[C@]2(C#N)[C@H]3CC[C@]4(C)[C@H](C5C=CC(=O)O5)CCC4(O)C3CCC2(O)C1` (stereo partly drawn) the inhibition was 77.9%. `CC(=O)OC1(C)CC(C)C(=O)C(C(O)CC2CC(=O)NC(=O)C2)C1` (stereo not drawn) showed an inhibition of 89.5%. For `C=Cc1cc(OC)c2c(c1)c(=O)oc1c2cc(OC)c2c(O)ccc(C3OC(C)C(O)C(C)(O)C3O)c21` (stereo not drawn), the inhibition was -12.4%. In the case of `O=C(CSC1c2ccccc2-c2ccccc21)N/N=C/c1ccccc1O`, the inhibition is reported as 60.3%. With `COc1cc2nc(CN3CC=C(c4ccccc4)CC3)[nH]c(=O)c2cc1OC` the inhibition was 56.3%.
